Active and inactive are the calls of the source. How the calls were made is not given here.
Target: Estrogen receptor (Homo sapiens) (UniProt P03372)
Test: displacement of fluorescent estrogen from ERalpha – cell-based, Cos7 ERalpha-GFP, flow cytometry, primary screen (AID 1211);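 further: 0% = DMSO vehicle wells and 100% = no E2-Alexa633 signal left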
Settings: fluorescent ligand competition, stronger effect = higher value

Sequence of Estrogen receptor (Homo sapiens) (P03372 whole entry, looked up): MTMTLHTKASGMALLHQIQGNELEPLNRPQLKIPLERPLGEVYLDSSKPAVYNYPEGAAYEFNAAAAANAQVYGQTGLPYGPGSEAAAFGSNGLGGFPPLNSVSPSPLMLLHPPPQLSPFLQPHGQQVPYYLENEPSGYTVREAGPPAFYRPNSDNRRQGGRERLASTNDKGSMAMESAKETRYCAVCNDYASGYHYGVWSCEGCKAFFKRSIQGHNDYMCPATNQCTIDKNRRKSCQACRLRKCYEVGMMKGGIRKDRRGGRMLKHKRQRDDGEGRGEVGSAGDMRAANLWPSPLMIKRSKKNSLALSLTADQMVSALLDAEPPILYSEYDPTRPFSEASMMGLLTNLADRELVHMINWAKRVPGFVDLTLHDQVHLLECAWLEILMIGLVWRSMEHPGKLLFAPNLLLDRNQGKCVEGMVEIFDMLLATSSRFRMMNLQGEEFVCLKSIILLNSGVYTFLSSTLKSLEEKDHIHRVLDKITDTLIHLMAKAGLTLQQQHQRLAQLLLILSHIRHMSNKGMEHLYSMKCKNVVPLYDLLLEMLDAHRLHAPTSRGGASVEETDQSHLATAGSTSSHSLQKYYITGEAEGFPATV

SMILES	inhibition of ligand binding (at 10 µM)	inhibition of ligand binding (binding inhibition, at 0.1 µM) [%]
O=C(COC(=O)c1ccccc1Oc1ccccc1)NCc1ccco1	13% (inactive)	53
O=C(Cc1coc2cc3c(cc12)CCC3)OCc1cc(=O)n2c(n1)sc1ccccc12	31% (inactive)	9
COc1ccc(C)cc1-n1nnnc1SCC(=O)NC(=O)NCc1ccco1	15% (inactive)	26
O=c1nc2s/c(=C\c3ccco3)c(=O)n2nc1Cc1ccc(F)cc1	32% (inactive)	61
Cc1ccc(-c2nnc(-c3ccc(NC(=O)c4ccco4)cc3)o2)cc1	0% (inactive)	8
COc1ccccc1C(=O)Nc1nc(-c2cccs2)c(NC(C)=O)s1	29% (inactive)	25
O=C1C(c2ccnc3ccccc23)=C(O)c2ccccc21	26% (inactive)	28
Cc1ccc(-c2n[nH]c(=S)n2/N=C/C=C\c2ccccc2[N+](=O)[O-])cc1	40% (inactive)	57
O=C(NC1CCN(C(=O)N2c3ccccc3Sc3ccccc32)CC1)c1ccccc1Cl	36% (inactive)	37
O=C(c1cc2ncc(Br)cn2n1)N1CCN(C(=O)c2ccco2)CC1	2% (inactive)	15
O=C(O)c1cc(-c2ccco2)nc2ccccc12	57% (inactive)	21
Cc1nn(-c2ccccc2)c2sc(C(=O)c3c(N)n(C)c(=O)n(C)c3=O)cc12	0% (inactive)	16
Nc1ccc2nc(-c3ccc(N)c(Cl)c3)[nH]c2c1	31% (inactive)	12
Oc1ccc(-c2nc3ccc4ccccc4c3c3c2CCC3)cc1O	41% (inactive)	44
Cc1ccc(C(=O)ONc2ccc(N=NC(=O)c3ccccc3O)cc2)cc1	39% (inactive)	37
O=C(c1cc2ncc(Br)cn2n1)N1CCOCC1	54% (inactive)	25
COc1cccc(NC(=O)CSc2nc3ccccc3c3nc4ccccc4n23)c1	51% (inactive)	56
CCn1c(SCC(=O)N2CCOCC2)nc2oc3c(Cl)cc(Cl)cc3c(=O)c2c1=O	22% (inactive)	5
O=c1cc(CSc2nnc(-c3cccs3)n2Cc2ccccc2)nc2sc3ccccc3n12	49% (inactive)	28
Cc1oc2cc(O)ccc2c(=O)c1Oc1ccccc1	58% (active)	93

SMILES	inhibition of ligand binding (at 10 µM)	inhibition of ligand binding (binding inhibition, at 0.1 µM) [%]
C/C(N)=C(/C#N)C(=O)CSc1nnc(-c2ccc(OC(F)F)cc2)o1	20% (inactive)	24
CC1=C(SCCC#N)S/C(=C2\SC(C)=C(SCCC#N)S2)S1	59% (inactive)	11
COc1ccc2nc3oc(C(=O)N4CCN(c5cccc(C(F)(F)F)c5)CC4)cc3cc2c1	45% (inactive)	19
CCc1ccc2[nH]c(=O)c(CN(Cc3ccc4c(c3)OCO4)C(=O)c3ccco3)cc2c1	0% (inactive)	62
O=c1oc2ccccc2n1CCn1c2ccccc2c2nc3ccccc3nc21	27% (inactive)	28
CC(Cc1ccc(O)c(O)c1)C(C)Cc1ccc(O)c(O)c1 (stereo not drawn)	47% (inactive)	3
Cc1c(C(=O)OCc2ccccc2)[nH]c2c1C(=O)CC(c1ccco1)C2 (stereo not drawn)	37% (inactive)	24
CCC(Sc1ncnc2sc(C)c(C)c12)C(=O)OC (stereo not drawn)	38% (inactive)	30
COc1ccc(NC(=O)CSc2nc3ccccc3c3nc4ccccc4n23)cc1	23% (inactive)	31
COc1ccc(-c2nnc(SCC(=O)/C(C#N)=C(\C)N)o2)cc1	40% (inactive)	16
CCOC(=O)Cn1cnc2sc3c(c2c1=O)CCC3	23% (inactive)	13
COc1ccc(C2Nc3ccccc3C(=O)N2c2ccccc2)cc1COc1ccccn1 (stereo not drawn)	17% (inactive)	58
CN1C(=O)CC(C(=O)O)SC1=Nc1cc(Cl)c(O)c(Cl)c1 (stereo not drawn)	17% (inactive)	51
CC(=O)Nc1nonc1-c1nc2ccccc2n1N(C(C)=O)C(C)=O	44% (inactive)	59
Cc1ccc(N=Cc2ccc(O)cc2O)cc1F	29% (inactive)	2
CCC(=O)Oc1ccc(C(CC)C(CC)c2ccc(OC(=O)CC)cc2)cc1 (stereo not drawn)	80% (active)	89
O=C(Nc1ccccc1N1CCOCC1)c1cc(-c2ccco2)nc2ccccc12	15% (inactive)	22
O=C(Nc1ccc2nn(-c3ccccc3)nc2c1)c1ccc2c(c1)OCO2	15% (inactive)	44
CCOC(=O)c1cc2c(c(CSc3nc4ccccc4c(=O)n3Cc3ccco3)c1)OCOC2	46% (inactive)	18
